# D1 PAM: potentiators of human D1 dopamine receptor; AID 504651; P21728; 360,000 compounds, 0.036% hits; potentiation, % at 10 µM; HEK293 TREx D1 cells, calcium flux, dopamine EC20 potentiation; in the data active means potentiation above about 30%; further: 0% is about no effect
# Target sequence (P21728 whole entry, looked up): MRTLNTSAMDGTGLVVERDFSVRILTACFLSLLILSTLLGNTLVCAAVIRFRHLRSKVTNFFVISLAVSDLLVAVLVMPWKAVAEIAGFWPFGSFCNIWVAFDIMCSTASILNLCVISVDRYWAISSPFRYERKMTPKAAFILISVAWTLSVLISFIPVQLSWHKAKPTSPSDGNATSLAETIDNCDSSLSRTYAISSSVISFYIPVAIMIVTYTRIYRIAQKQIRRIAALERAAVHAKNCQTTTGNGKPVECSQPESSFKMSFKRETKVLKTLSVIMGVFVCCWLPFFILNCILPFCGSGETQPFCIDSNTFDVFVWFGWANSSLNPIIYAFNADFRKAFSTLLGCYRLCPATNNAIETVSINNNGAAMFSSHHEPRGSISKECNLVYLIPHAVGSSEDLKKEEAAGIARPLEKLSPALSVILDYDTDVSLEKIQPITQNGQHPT
# D1 antag: antagonists of human D1 dopamine receptor; P21728; HEK293 TREx D1 cells, calcium flux, dopamine EC80; active compounds read low; activity change, negative = inhibition, % at 10 µM; 360,000 compounds, 3.2% hits; AID 504652; in the data active means activity change below about -30%; further: on the % scale 0 is the no-effect control and ±100 the full control effect
#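 Tetracycline-induced HEK293 T-REx cells with force-coupled D1 receptor were loaded with a no-wash calcium dye. Compound was added after a 10 s baseline and read kinetically for 180 s; EC80 dopamine was then added and calcium flux followed another 180 s.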
# TRHR agonist: agonists of human TRH receptor. P34981. TRHR cells, calcium flux fluo-8, FDSS agonist mode. activation, % at 2 µM. 360,000 compounds, 0.18% hits. AID 493084; further: 0% is about no effect
#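 Fluo-8-loaded TRHR cells; 10 s baseline, compound added, kinetic Ca2+ fluorescence read 1/s, agonist mode.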
# D1 agonist: human D1 receptor agonism; P21728; activation, % at 2 µM; 360,000 compounds, 1% hits; HEK293 T-REx D1 cells, calcium flux, agonist mode; further: 0% is about no effect
#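 Inducible HEK293 T-REx D1 cells, force-coupled to calcium signalling, were plated at 4000 cells/well with tetracycline and held overnight at 30 C. After no-wash calcium dye loading, compound-evoked calcium rise over 180 s flagged agonists.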
# TRHR PAM: allosteric enhancers of human TRH receptor; TRHR cells, fluo-8 calcium fluorescence, EC20 TRH enhancement; enhancement, % at 2 µM; 360,000 compounds, 0.66% hits; P34981; in the data active means enhancement above about 30%; further: 0% is about no effect
#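 TRHR-expressing cells loaded with fluo-8 calcium dye were read kinetically (ex 480/em 530) during compound addition, then stimulated with an EC20 of TRH (10 nM final). Enhancement of the Gq-mediated intracellular calcium response was scored.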
# An asterisk follows results filed as active; . = no result shown. In the library only some 4.6% were active in any assay of this set; here they are far more common. Unless noted, no stated cut-off is given here; in the data, active means activation above about 30%; inactive means the rest.
SMILES,D1 PAM,D1 antag,TRHR agonist,D1 agonist,TRHR PAM
Cc1ccc(S(=O)(=O)N2CCCC2)cc1C(=O)Nc1ccc(-n2cnnn2)cc1,-10,-31*,0,5,-1
CC1CCCN(CCOCCOc2ccc(Cl)cc2Br)C1 (stereo unspecified),-9,-27,15,28,-14
CC(C)(Cc1ccc(O)cc1)NC(=O)CC(=O)N=Nc1c(O)[nH]c2cc(Br)ccc12,-3,7,-1,1,1
CCN1CCN(CCNC(=O)CCc2c(C)c3c(C)nn(-c4ccccc4)c3n(C)c2=O)CC1,-17,-46*,1,2,-4
CN(C)c1ccc(/C=C(\C#N)C(=O)c2ccccc2)cc1,22,-39*,138*,401*,29
CC1CCC2(CC1)SCC(=O)N2c1ccccc1 (stereo unspecified),-5,13,0,1,1
CCC(O)CNc1nc(-n2nc(C)cc2C)nc2sc3c(c12)CCCC3 (stereo unspecified),-8,3,0,1,4
CC(C)CN(C(=O)CSc1nnc(-c2ccco2)o1)c1c(N)n(Cc2ccccc2)c(=O)[nH]c1=O,-6,-38*,-1,0,12
CCCC(=O)Nc1nnc(S(=O)(=O)N2CCCC2)s1,-4,1,0,1,-9
c1cncc(Nc2c3ccccc3nc3ccccc23)c1,-15,-31*,0,3,-11
Cc1nc2c(-c3ccccc3)c(C)nn2c(SCC(N)=O)c1Cc1ccccc1,-3,10,0,-1,34*
Cc1ccc(C(=O)OCn2ncc(Cl)c(Cl)c2=O)cc1,-8,-48*,-1,13,7
Cc1ccc(C(=O)COC(=O)c2cc(Cl)nc3ccccc23)cc1,-7,-2,-1,2,-1
CCOC(=O)c1c(NC(=O)COC)sc(C)c1C,0,11,0,-1,-5
CC(=O)c1cccc(NS(=O)(=O)c2c(C)noc2C)c1,-2,-29,0,3,-5
CC(C)NC(=O)CCCc1c[nH]c2ccccc12,-5,-13,0,3,33*
CCOC(=O)C1=C(N)n2c(s/c(=C\c3ccco3)c2=O)=C(C(=O)OC(C)C)C1c1ccco1 (stereo unspecified),-4,-1,1,4,-7
CCn1c(=O)c([N+](=O)[O-])c(NCCc2ccccc2)c2ccccc21,-2,-52*,0,5,11
Cn1c2c(c(=O)n(C)c1=O)C(C(F)(F)F)(C(F)(F)F)N=C(CCC1CCCCC1)N2,-8,-52*,2,18,-4
COc1ccc(CNC(=O)CCC(=O)N2CCN(C(C)=O)CC2)cc1,.,-11,0,5,-4
CCOCc1c(C(=O)N2CCN(CC(=O)Nc3ccc(F)cc3)CC2)oc2ccccc12,-7,-34*,-1,-1,-20
O=C1CSC(=S)N1c1cccc(Br)c1,-16,-83*,-1,3,-16
COc1ccc(C2=NCCc3cc(OC)c(OC)cc32)cc1,-12,-61*,0,3,3
O=C(C1CCN(S(=O)(=O)c2cnc[nH]2)CC1)N1CCn2c1nc1ccccc12,-4,-16,0,6,-3
COc1ccccc1N1CCN(Cc2ccco2)CC1,-2,4,0,3,0
CCn1c(/C(C#N)=C/c2ccccc2Cl)nc2ccccc21,1,1,1,1,50*
O=C(CCN1CCCCC1)NNC(=S)NC(=O)c1ccc(Br)cc1,-1,-36*,-1,3,-1
Cc1nc2sccn2c(=O)c1S(=O)(=O)NCc1ccccc1Cl,-4,8,1,2,2
